Screening results as filed in PubChem BioAssay.
Only some compounds are listed: those with a hit (about 12% of all), similar ones and a draw of the others.
Pf growth 96h: P. falciparum growth inhibition at 96 hour, primary screen for plastid delayed-death inhibitors. P. falciparum luciferase reporter growth, 96 h. Potency, µM (top dose mostly 28.7 µM), without a hit: at the highest dose activity change, negative = inhibition, most hits filed as inhibitors. 320,000 compounds, 6.9% hits. AID 504834; note: % is set by controls: 0 for no effect and ±100 for the full control effect
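96 h incubation, 37 C, 5% CO2, of luciferase-reporter P. falciparum-infected RBCs (2% hematocrit, 0.05% parasitemia final) with test compounds; endpoint luminescence.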
Pf growth 48h: inhibits P. falciparum growth in the first generation, 48 h; Potency, µM (doses to about 28.7 µM), for the others: at the highest dose activity change, negative = inhibition, actives largely listed as inhibitors; 310,000 compounds, 5.9% hits; P. falciparum luciferase growth in erythrocytes, 48 h; note: % is set by controls: 0 for no effect and ±100 for the full control effect
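Erythrocytes infected with P. falciparum carrying an integrated firefly luciferase reporter (2% hematocrit, 0.1% parasitemia final) were exposed to compounds in RPMI 1640 with 0.5% Albumax at 37 C, 5% CO2. Growth inhibition was scored as reduced luminescence.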
SARS PLpro yeast: SARS-CoV PLP inhibition in yeast | 330,000 compounds, 0.19% hits | Potency, µM (titrated, usually from 32.9 µM), for the others: at the highest dose activity, positive = growth rescue, hits mostly activators | S. cerevisiae expressing SARS-CoV PLpro, growth rescue; calls by dose curve; note: 0% is about no effect; nearly all actives have a fitted effect of over 55% in size
AMA1 RON2 block: disrupts binding of P. falciparum AMA1 to RON2; AlphaScreen AMA1-biotinylated RON2 peptide binding; Potency, µM (highest dose often 58.2 µM), inactives show top-dose activity change, negative = inhibition, usual class: inhibitors; 360,000 compounds, 0.2% hits; AID 720542;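 note: 0% = vehicle wells and -100% = peptide control; nearly all actives have a fitted effect of over 45% in size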
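AMA1 (3D7) with his tag at 25 nM final met compounds first, then biotinylated RON2 peptide at 25 nM; detection used donor plus acceptor beads, 10 µg/mL apiece, read by AlphaScreen after 30 min at room temperature.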
NS1 function inh: influenza NS1 inhibition. Potency, µM (series often up to 46.1 µM), without a hit: top-dose activity, positive = more growth. 270,000 compounds, 0.4% hits; calls by dose curve; note: actives are rising curves; nearly all actives have a fitted effect of over 50% in size
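Read-out: OD600 growth recovery of NS1-expressing budding yeast. Cells grown overnight at 30C in -URA glucose medium, washed, resuspended and diluted 1:100 in 2% galactose assay medium, pH 6.0. Same strain lacking NS1 served as positive control.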
HCV inh: inhibitors of hepatitis C virus infection; Huh7.5.1 HCVcc-Cre infection, luciferase reporter, 44 h; Potency, µM (doses to about 41.8 µM), inactives show at the highest dose activity change, negative = inhibition, usual class: inhibitors; 340,000 compounds, 3.4% hits; note: % is set by controls: 0 for no effect and ±100 for the full control effect
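Whole-lifecycle infectious HCVcc-Cre system; cells 1,000/well, compound then virus (~0.5 moi) added 4 h after plating, 44 h culture. Luciferase read 15 sec following 15 min substrate incubation, room temp.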
* marks the source's active call; other numbers are inactive results; ? = inconclusive; · = no result shown; [ ] = another dose, or the depositor's remark. Unless noted, calls come from the whole dose curve; as a rule, active = well fitted curve in the direction sought with a large enough effect; inconclusive = small, poorly fitted or top-dose-only effect, or another doubt; inactive = no such curve, though single readings can be large; an effect the other way counts as inactive or inconclusive. Potency is the fitted concentration of half-maximal effect.

SMILES	Pf growth 96h	Pf growth 48h	SARS PLpro yeast	AMA1 RON2 block	NS1 function inh	HCV inh
Cc1cccc(NC(=O)CSCC(=O)Nc2ccccc2C(=O)NC2CC2)c1	2%	-5%	-3%	5%	·	-3%
Cc1ccccc1-n1c(CNc2ccccc2)nc2ccccc2c1=O	·	·	·	0%	·	-13%
C[n+]1ccccc1/C=C/c1ccc([N+](=O)[O-])cc1	2%	1.3µM*	1%	4%	5%	10µM*
CN1CCC(N(C)CC(O)c2ccccc2)CC1 (stereo unspecified)	-10%	5%	6%	-26%	·	-12%
CCn1cc(C(=O)O)c(=O)c2cc(F)c(N3CCN(C(=S)NC(=O)c4ccccc4Br)CC3)cc21	5.2µM*	?	3%	97%	8%	19%
COc1cc2c(cc1NC(=O)/C=C/c1ccccc1)oc1ccccc12	3%	-2%	-1%	-3%	6%	7.1µM*
O=C(NCC1CC1)c1ccc(Oc2cc(Cl)cc(Cl)c2)o1	9.3µM*	12µM*	-3%	-25%	-37%	?
COc1cccc(/C(O)=C2\C(=O)C(=O)N(c3ccccn3)C2c2ccccc2OC)c1 (stereo unspecified)	5.2µM*	8%	-8%	5%	-1%	4%
O=C(OC[C@@H](O)CO)c1ccccc1Nc1ccnc2cc(Cl)ccc12	1.6µM*	?	·	·	·	·
Cc1ccsc1C(=O)N1CCC1(C)C(=O)Nc1cccc(C#N)c1 (stereo unspecified)	·	·	·	-15%	·	·
C=CCOC(=O)C1=C(C)NC(SCC(=O)Nc2nccs2)=C(C#N)C1c1cccs1 (stereo unspecified)	4.1µM*	4.7µM*	-7%	29%	24%	?
COC(=O)C[C@@H]1C[C@H]2c3cc(NS(C)(=O)=O)ccc3O[C@H]2[C@H](CO)O1	·	·	·	16%	·	·
COc1cc(OC)cc(-c2c(-c3cccs3)c3cc(-c4ccc(N(C)C)nc4)ccc3n2C)c1	?	?	1%	-13%	·	?
COCc1cc(C)nc(SCC(=O)Nc2ccc3c(c2)OCO3)c1C#N	1%	14%	1%	-13%	6%	11µM*
CCOC(=O)C1CCN(c2c(NCc3ccc(C(=O)O)cc3)c(=O)c2=O)CC1	·	·	·	·	-4%	·
CCC(C)(C)c1ccc(Oc2cccc(C(=O)O)c2)cc1	83%	54%	-9%	0%	-36%	13%
CCO[C@H]1OC(C(=O)NC2CC2)=C[C@@H](c2csc3ccccc23)[C@@H]1CCCO	0.19µM*	?	1%	-1%	3%	25%
COc1cccc(C2C(C(=O)c3cccs3)=C(O)C(=O)N2CCN2CCOCC2)c1OC (stereo unspecified)	?	-8%	-1%	0%	-1%	18%
COc1ccc(-n2nc(C(=O)NCC(=O)N3CCN(c4ccccc4)CC3)c3ccccc3c2=O)cc1OC	16%	0%	-3%	-15%	2%	-23%
COc1ccc(N2CCN(C(=S)Nc3ccccc3)CC2)cc1	?	4%	-7%	-12%	-4%	-10%
Cc1nc(NC(=O)c2ccccc2)sc1-c1csc(Nc2ccc(C(=O)O)cc2)n1	2.9µM*	57%	-4%	1%	2%	?
C[C@@H](C(=O)Nc1ccc2ccccc2c1)[C@@H]1C[C@@]1(C)[C@@H](NC(=O)OCc1ccccc1)c1ccccc1	8%	?	-5%	3%	?	-2%
CC(=O)c1cccc(NC(=O)CSc2nc3ccccc3c(=O)n2CCCN2CCOCC2)c1	·	·	0%	0%	·	-3%
Cc1cc(C)c2c(CC(=O)NC3CCS(=O)(=O)C3)coc2c1 (stereo unspecified)	?	22%	-2%	7%	-5%	-3%
O=C1CCCc2oc3c(c21)CCCC3	2%	10%	1%	-27%	·	6%
SMILES	Pf growth 96h	Pf growth 48h	SARS PLpro yeast	AMA1 RON2 block	NS1 function inh	HCV inh
CCc1ccc(NC(=O)CSc2nnc(Cc3cccn3C)n2-c2ccc(F)cc2)cc1	2.3µM*	10µM*	-5%	-2%	-72%	2%
NC(=S)N/N=C/c1c(O)ccc2ccccc12	?	4.7µM*	2%	13%	1%	?
C=CCN1C[C@@H](C)N(C(c2ccc(C(=O)N(CC)CC)cc2)c2cccc(OC)c2)C[C@@H]1C (stereo partly specified)	7%	1.7µM*	·	21%	·	21%
Cc1ccc(C[n+]2c(-c3ccc(C)cc3)cc(-c3ccc(C)cc3)cc2-c2ccc(C)cc2)cc1	?	0.33µM*	-1%	-4%	·	2.2µM*
O=C(Cn1cc2c(n1)CCCC2)NC1CCCCCC1	?	3%	2%	0%	-7%	6%
CCN1CCN(c2cc3c(cc2F)c(=O)c(C(=O)O)cn3C2CC2)CC1	8.3µM*	?	4%	-1%	-2%	-10%[8.37 µM]
CCOc1ccc(C(=O)Nc2ccc(S(=O)(=O)N3C[C@@H]4C[C@@H](C3)c3cccc(=O)n3C4)cc2)cc1	2.9µM*	?	-2%	?	·	1µM*
Cc1ccc(S(=O)(=O)N2CCCCC2)cc1NC(=O)CSCC(=O)O	-43%[5.75 µM]	-13%	-1%	-5%	·	6%
COc1ccc(C2C3=C(Nc4ncnn42)c2ccccc2CCC3)cc1 (stereo unspecified)	-8%	?	-4%	31%	-6%	12%
O=C(c1cccs1)N1CCC(c2nc3c(nnn3Cc3cccc(Cl)c3)c(=O)[nH]2)CC1	13%	4.7µM*	-1%	-6%	9%	22%
CCn1cc(C(=O)O)c(=O)c2cc(F)c(N3CCN(C(=S)NC(=O)c4cccc(F)c4)CC3)cc21	?	10µM*	2%	96%	-3%	15%
Cn1cnc2c(=O)sc3ccccc3c21	·	·	·	-2%	·	-9%
C[C@]12c3[nH]c4ccc(Cl)cc4c3CCN1C(=O)[C@@H](CC(=O)NCCc1ccccn1)C[C@@H]2C(=O)N1CCCCC1	·	·	-7%	23%	·	?
CCc1ccc(NC(=O)CSc2nc3ccccc3nc2N2CCCC2)cc1	2.6µM*	-10%	?	55%	?	-9%
COc1ccc(NC(=O)C2CCCCN2N)cc1OC (stereo unspecified)	-15%	5%	-2%	-11%	0%	3%
Cc1ccc(-n2c(Cc3cccn3C)nnc2SCC(N)=O)cc1	17%	-1%	-3%	2%	1%	20%
COC(=O)c1ccc(Oc2nc(Nc3ccc(C)c(C)c3)nc(N(C)C)n2)cc1	·	?	-10%	-6%	14%	8.9µM*
CCc1ccc(CN(C)C(=O)C2CCC(=O)N(CC3CCCCC3)C2)cc1 (stereo unspecified)	13µM*	?	-4%	-13%	2%	6%
O=C1c2ccccc2[C@@H]2C[C@@H](O)[C@H](Nc3cccc4ccccc34)CCN12	·	·	0%	-7%	·	-17%
COc1ccc(CN2CC(C(=O)NCCC(C)C)CC2=O)cc1 (stereo unspecified)	-19%	4%	0%	-2%	·	-20%
O=C(/C=C/c1ccco1)NC(=S)Nc1cccc(-c2nc3ccccc3s2)c1	·	·	·	26%	·	10µM*
O=c1c2ccccc2nc(CNc2ccccc2)n1-c1ccccc1	7.4µM*	?	-1%	11%	7%	11%
CCOC(=O)C1(CCCc2ccccc2)CCN(C(=O)Cn2nc(C)nc2C)CC1	-10%	-7%	2%	7%	-4%	-3%
